# Results as given in PubChem BioAssay AID743316 (Broad Institute, 2014).
# Measured potencies and affinities stand elsewhere. The source made the active and inactive calls. The rule behind the calls is not given here.
# Conditions: HEK293 cytotoxicity, plate reader; series mostly up to 26 µM; activity change, negative = cytotoxicity: at the top concentration
Structure (SMILES),"activity change, negative = cytotoxicity",outcome
CSc1nc2ccccc2n1CCOc1ccc(C)cc1,3.08% (inactive),–
Cc1cccc(OCCn2c(=S)[nH]c3ccccc32)c1,-9.77% (inactive),–
Cc1ccc(OCCn2cnc3ccccc32)c(C)c1,-3.05% (inactive),–
Fc1cccc2c1[nH]c(=S)n2CCOc1ccccc1,-1.06% (inactive),–
Cc1ccc2c(c1)[nH]c(=S)n2CCOc1ccccc1,-7.88% (inactive),–
COc1cccc(OCCn2cnc3ccccc32)c1,-6.92% (inactive),–
Clc1ccc(OCCn2cnc3ccccc32)cc1,-3.98% (inactive),–
CC(C)Oc1ccc(OCCn2c(=S)[nH]c3ccccc32)cc1,-4.94% (inactive),–
Cc1cccc(OCCn2c(=S)[nH]c3c(F)cccc32)c1,–,inactive
CCc1nc2ccccc2n1CCOc1ccccc1,0.75% (inactive),–
FC(F)(F)c1cccc(OCCn2cnc3ccccc32)c1,-20.5% (inactive),–
CCCc1nc2ccccc2n1CCOc1ccccc1,-1.9% (inactive),–
Clc1ccccc1OCCn1cnc2ccccc21,1.94% (inactive),–
Cc1ccccc1OCCn1cnc2ccccc21,0.81% (inactive),–
CCSc1nc2ccccc2n1CCOc1ccccc1,-3.94% (inactive),–
CSc1nc2ccccc2n1CCOc1cc(C)ccc1C(C)C,-2.02% (inactive),–

Structure (SMILES),"activity change, negative = cytotoxicity",outcome
Cc1ccc(OCCn2cnc3cc(C)c(C)cc32)cc1,4.94% (inactive),–
Cc1cccc(OCCn2cnc3ccccc32)c1,0.448% (inactive),–
S=c1[nH]c2cccc(Cl)c2n1CCOc1ccccc1,-3.5% (inactive),–
Fc1ccc(OCCn2c(=S)[nH]c3ccccc32)cc1,3.96% (inactive),–
Fc1ccc2c(c1)[nH]c(=S)n2CCOc1ccccc1,-9.9% (inactive),–
COc1ccc(OCCn2cnc3ccccc32)cc1,1.18% (inactive),–
CS(=O)(=O)c1ccc(OCCn2cnc3ccccc32)cc1,-4.02% (inactive),–
COc1ccccc1OCCn1c(=S)[nH]c2ccccc21,6.22% (inactive),–
O=S(=O)(c1ccc(OCCn2cnc3ccccc32)cc1)N1CCOCC1,-5.74% (inactive),–
Cc1ccc(C(C)C)c(OCCn2c(=S)[nH]c3ccccc32)c1,-6.34% (inactive),–
CC(C)Oc1ccc(OCCn2cnc3ccccc32)cc1,-11.5% (inactive),–
CCCCc1nc2ccccc2n1CCOc1ccccc1,2.48% (inactive),–
OCc1nc2ccccc2n1CCOc1ccccc1,4.92% (inactive),–
Clc1ccc(OCCn2cnc3ccccc32)c(Cl)c1,-8.49% (inactive),–
Cc1cc2ncn(CCOc3ccccc3)c2cc1C,-13.7% (inactive),–
